Assay results published in ChEMBL document CHEMBL4513146, “CO-ADD screening of Karazin Kharkiv National University (Ukraine) compounds”.
Potency and affinity values are given separately.

Key:
Klebsiella pneumoniae = conditions: Concentration 32 ug.mL-1;; ASSAY_TEST Inhibition of Bacterial Growth; detection method Absorption (OD600); MEDIA CAMHB; plate type 384well; NBS; CORNING #3640; time 18 hr
Candida albicans = conditions: Concentration 32 ug.mL-1; ASSAY_TEST Inhibition of Fungal Growth; detection method Absorption (OD530)
Cryptococcus neoformans = conditions: Concentration 32 ug.mL-1; ASSAY_TEST Inhibition of Fungal Growth; detection method Resazurin; Absorption (OD600-OD570); plate type 384well; NBS; CORNING #3640

Row | Structure (SMILES) | Inhibition (Klebsiella pneumoniae) | Inhibition (Candida albicans) | Inhibition (Cryptococcus neoformans)
1 | Cc1ccc(-n2ccn3c(=O)n(Cc4ccc(Cl)cc4)nc3c2=O)cc1C | 1.49% | 0.66% | -5.42%
2 | CCCCc1ccc(NC(=O)Cn2nc3c(N4CCN(c5ccccc5C)CC4)nccn3c2=O)cc1 | -4.55% | 48.6% | -6.75%
3 | Cc1nnc2c(S(=O)(=O)N(Cc3ccccc3)c3ccc(C(C)C)cc3)cccn12 | 8.51% | -1.81% | -8.23%
4 | COc1cc(OC)c(NC(=O)Cn2nc3c(Oc4ccccc4)nccn3c2=O)cc1Cl | -10.94% | 2.58% | -9.36%
5 | O=c1c2nnc(SCc3ccccc3F)n2ccn1-c1ccc(Br)cc1 | 15.43% | 3.99% | -9.71%
6 | CCc1nnc2ccc(S(=O)(=O)N(Cc3ccccc3)c3ccccc3)cn12 | 4.93% | 2.38% | -7.97%
7 | Cc1cccc(C)c1NC(=O)Cn1c(=O)c2nnc(C(C)C)n2c2ccccc21 | 1.46% | 4.52% | -19.69%
8 | COc1ccc(NC(=O)Cn2c(=O)c3nnc(C(C)C)n3c3ccccc32)cc1 | 10.47% | 4.15% | -13.18%
9 | Cc1ccc(F)cc1NC(=O)CSc1nnc2ccc(C(=O)Nc3cccc(F)c3)cn12 | 2.35% | -0.79% | -3.99%
10 | O=c1c2nn(Cc3cccc(Cl)c3)c(=O)n2ccn1-c1ccccc1 | 1.75% | 6.73% | -10.03%
11 | Cc1ccc(CNC(=O)Cn2nc3c(Sc4ccc(C)cc4C)nccn3c2=O)cc1 | 3.93% | 2.64% | -16.78%
12 | COc1ccccc1CNC(=O)Cn1nc2c(N3CCCCCC3)nccn2c1=O | 8.05% | 3.98% | -7.24%
13 | CCOC(=O)c1ccc(NC(=O)Cn2nc3c(SCc4ccc(Cl)cc4)nccn3c2=O)cc1 | 1.65% | 7.78% | -18.54%
14 | COc1ccc(-c2cc3c4nn(CC(=O)Nc5ccc(C)c(F)c5)c(=O)n4ccn3n2)cc1 | 3.92% | 28.75% | -7.43%
15 | Cc1ccc(NC(=O)Cn2nc3ccc(-c4ccc(C)c(C)c4)nn3c2=O)cc1 | 11.7% | -0.59% | -13.68%
16 | COc1cc(OC)c(NC(=O)Cn2nc3ccc(SC4CCCCC4)nn3c2=O)cc1Cl | 10.6% | 29.07% | -6.25%
17 | O=C(Cn1nc2ccc(SC3CCCCC3)nn2c1=O)Nc1ccc(F)c(F)c1 | 13.05% | 13.65% | -16.79%
18 | COc1ccc(NC(=O)CSc2nnc3ccc(C(=O)Nc4cccc(F)c4)cn23)cc1 | 4.36% | 3.08% | -2.63%
19 | CCc1ccc(NC(=O)Cn2nc3cc(C)nc(Nc4ccc(C)c(F)c4)n3c2=O)cc1 | 10.82% | 3.74% | -2.27%
20 | O=C(Cn1nc2n(Cc3ccccc3)c(=O)c3ccccc3n2c1=O)Nc1ccc2c(c1)OCO2 | 2.83% | 0.36% | -11.06%
21 | O=c1n(Cc2cccc(C(F)(F)F)c2)nc2ccc(S(=O)(=O)N3CCCC3)cn12 | 10.57% | 0.2% | -10.53%
22 | O=c1c2nnc(SCc3ccc(F)cc3)n2ccn1-c1ccc(Br)cc1 | 4.74% | 2.87% | -8.82%
23 | COc1cccc(Sc2nc3ccccc3n3c(=O)n(CC(=O)Nc4c(C)cc(C)cc4C)nc23)c1 | 4.89% | -0.39% | -17.68%
24 | COc1ccccc1Cn1c(=O)c2sccc2n2c(=O)n(CC(=O)c3ccc(C)cc3C)nc12 | 4.01% | 8% | -26.25%
25 | C=Cc1ccc(CN(c2ccc(F)c(F)c2)S(=O)(=O)c2cccn3cnnc23)cc1 | 8.42% | 2.5% | -8.63%
26 | Cc1nnc2c(=O)n(CC(=O)Nc3cccc(Cl)c3)c3ccccc3n12 | 15.43% | -0.29% | -13.95%
27 | CCOc1ccc(-n2ccn3c(SC(CC)C(=O)Nc4ccc(C(C)C)cc4)nnc3c2=O)cc1 (centres undefined) | 9.42% | 6.16% | -12.9%
28 | CCC(Sc1nnc2c(=O)n(-c3ccccc3)ccn12)C(=O)Nc1ccc(OC)cc1OC (centres undefined) | 9.44% | 2.91% | -10.74%
